Test results published in PubChem BioAssay AID1851 (National Center for Advancing Translational Sciences (NCATS), 2009).
Values joined by “and” are separate entries in the source; they are usually repeats but may differ in a detail not shown here. Equal values may be shown once. The campaign covered roughly 16,000 compounds. About 5,700 (36%) were called active. Not shown: some 24% with an inconclusive outcome. Calls come from the whole dose curve; as a rule, active = well fitted curve in the direction sought with a large enough effect; inconclusive = small, poorly fitted or top-dose-only effect, or effect the other way; inactive = no such curve, though single readings can be large or run the other way. The list shows a part of the results. Where a structure was tested more than once in an assay, its records may differ in their call.

Biological target: Cytochrome P450 1A2 (Homo sapiens) (UniProt P05177)
Sequence (P05177 whole entry, looked up): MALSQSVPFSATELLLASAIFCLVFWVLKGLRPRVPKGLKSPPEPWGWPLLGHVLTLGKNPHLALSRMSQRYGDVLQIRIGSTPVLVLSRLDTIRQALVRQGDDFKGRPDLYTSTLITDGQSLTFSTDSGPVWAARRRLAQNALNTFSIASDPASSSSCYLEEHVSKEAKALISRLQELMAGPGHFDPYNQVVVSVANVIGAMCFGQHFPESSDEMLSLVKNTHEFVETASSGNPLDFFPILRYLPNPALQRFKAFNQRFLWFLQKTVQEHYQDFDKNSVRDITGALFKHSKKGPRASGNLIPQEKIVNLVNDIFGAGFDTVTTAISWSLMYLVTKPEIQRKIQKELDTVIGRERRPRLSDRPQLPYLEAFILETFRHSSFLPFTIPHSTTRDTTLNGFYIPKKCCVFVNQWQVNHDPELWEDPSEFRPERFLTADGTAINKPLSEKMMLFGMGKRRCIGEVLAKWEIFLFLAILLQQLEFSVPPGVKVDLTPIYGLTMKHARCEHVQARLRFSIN
Test: Cytochrome panel assay with activity outcomes
Conditions: recombinant CYP, pro-luciferin dealkylation, luminescence, p450-cyp1a2; series mostly up to 57.1 µM; activity, negative = inhibition: at the top concentration
% is set by controls: 0 for no effect and ±100 for the full control effect.

AC50, active:
CCc1ccc2c(-c3cccc(Cl)c3)nc(=O)n(CC)c2n1 0.126 µM
COCCn1c(=O)c(-c2ccc(F)cc2)nc2cncnc21 0.501 µM
Cc1cccc(CNc2nc(-c3ccccc3CN(C)C)nc3ccccc23)c1 3.16 µM
CCn1c(SCC(=O)c2ccccc2)nnc1-c1cccs1 3.55 µM
O=[N+]([O-])c1cccnc1N1CCCCC1 5.01 µM
COC(=O)c1nn(-c2cccc(C(F)(F)F)c2)c(=O)cc1Sc1ccccn1 2.24 µM
O=C(Nc1ccc(F)cc1)c1cc(S(=O)(=O)N2CCCCC2)cs1 17.8 µM
Cc1cc(C)c(C#N)c(SCS(=O)c2ccc(C(C)(C)C)cc2)n1 (stereo not given) 20 µM
COC(=O)c1nn(-c2ccccc2)c(=O)cc1Oc1ccccc1 20 µM
COc1ccc2[nH]cc(CCNc3ncncc3-c3ccccc3CN(C)C)c2c1 20 µM
C/C(=C\C(=O)c1ccc(Cl)cc1)NCc1ccc2c(c1)OCO2 1 µM
COC(=O)c1ccccc1NC(=O)c1c(Br)cnn1C 0.891 µM
C=CCNC(=S)N/N=C/c1ccc(OCc2ccccc2)cc1 14.1 µM
COc1cc(OC)c2cc(-c3ccncc3)cnc2c1 0.2 µM
COCCNC(=O)COC(=O)/C=C/c1cnc2ccccc2n1 7.08 µM
C/C(=N\N1CCN(C2c3ccccc3-c3ccccc32)CC1)c1ccncc1 8.91 µM
CCOC(=O)c1sc(N(Cc2ccccc2)C(=O)CN2C(=O)CN(C)C2=O)nc1C 20 µM
O=C(COc1cccc2ccccc12)N1c2ccccc2CCc2ccccc21 6.31 µM
COc1ccc(-n2ncc3c(NCC4CCCO4)ncnc32)cc1 (stereo not given) 14.1 µM
C#CCCCC(=S)Nc1ccccc1 12.6 µM
CCOC(=O)CSC1=NC(=O)/C(=C\c2ccc(OC(C)=O)cc2)S1 25.1 µM
CCCCNc1nc(-c2ccccc2)c(C(=O)OCC)cc1C#N 4.47 µM
Fc1ccc(Nc2ccnc(-c3ccoc3)n2)cc1 1 µM
COc1ccc(CNc2ncnc3ccc(-c4ccoc4)cc23)c(OC)c1 1.58 µM
COCCn1c(=O)c(-c2cccs2)nc2cnc(N(C)C)nc21 2 µM
CCc1ccc(/C=C\C(=O)N2CCc3ccccc3C2)cc1 14.1 µM
CN1CCN(Cc2nc3cccc4c3c([n+]2[O-])-c2ccccc2-4)CC1 1.26 µM
Cc1cccc(OC(=O)CN2C(=O)C3C4CCC(C4)C3C2=O)c1C (stereo not given) 12.6 µM
CCCOc1ccc(C(=O)OCCN(CC)CC)cc1N 5.01 µM
CCOC(=O)[C@@H](O)Cc1cnc2ccccc2n1 3.16 µM

AC50, inactive and 20 µM (active):
CC1=C(\C=C/C(C)=C/C=C\C(C)=C\C(=O)O)C(C)(C)CCC1

activity, negative = inhibition, inactive:
CCN=C(Nc1ccc(Cl)cc1)c1cccnc1 -22%
O=C(Nc1ccc2oc(=O)c(C(=O)O)cc2c1)Oc1ccccc1 -15.3% [at 2.29 µM]
Cc1cccc(C)c1-n1c(SCC(=O)NCc2ccco2)nc2ccccc2c1=O -8.08%
Cc1ccc(-c2noc(CN3CCN(C(c4ccccc4)c4ccccc4)CC3)n2)cc1 -23.9%
Cc1ccc(S(=O)(=O)N[C@H]2COC(=O)[C@@H](Cc3ccccc3)NC(=O)[C@@H](C)COC(=O)C/C=C\[C@@H]2C)cc1 -7.75% [at 11.4 µM] and -3.67% [at 11.4 µM]
CCc1nnc(NC(=O)CSc2ncnc3c2cnn3-c2ccc(OC)cc2)s1 -0.31%
COCCCNC(=O)C1CC(=O)N(Cc2ccc(OC)cc2)C1 (stereo not given) -4.01%
CCN(CC)C(=O)c1sc2[nH]c(=S)n(-c3ccccc3)c(=O)c2c1C 11.3%
Oc1ccc(Cn2c(-c3ccc(O)cc3)nc3ccccc32)cc1 -5.47% [at 11.4 µM]
CCN1C(=O)[C@H]2[C@@H]3[C@H](O)C=CC(=O)[C@H]3CC[C@H]2C1=O -16.7% [at 11.4 µM]
CCS(=O)(=O)N(C)[C@@H]1c2cc(C#N)ccc2OC(C)(C)[C@H]1O -4.66%
CCOC(=O)C(C)CC(C)C(=O)N1CCOCCN(C(=O)C(C)CC(C)C(=O)OCC)CCOCC1 (stereo not given) 1.57%
Cc1cc(C)c(O)c(Cc2cccc(Cc3cc(C)cc(C)c3O)c2O)c1 -14.7% [at 2.29 µM]
Cc1ccc(C(=O)Nc2ccc(C(=O)/C=C/c3cccs3)cc2)cc1 -9.32%
COc1ccc(Cc2c(N)nc(N)nc2N)cc1 -7.11%
Cc1cc(C)cc(NC(=O)N2CCCC2C(=O)Nc2ccc(-n3cnnn3)c(C)c2)c1 (stereo not given) -14.1%
CCOC(=O)c1c(NC(=O)/C=C/c2ccc3c(c2)OCO3)sc(C)c1C -23.6%
Cc1cc2c(nc1C)CCCN2CC(O)CN1CCCc2nc(C)c(C)cc21 -4.54% [at 11.4 µM]
COC(=O)Cc1c(C)nc2nc(NCc3ccccc3OC)[nH]n2c1=O -20.2%
COCCCN=CC1=C(O)CC(C)(C)CC1=O -13.1%
COc1ccc([C@@H](Nc2ncccn2)c2cc3c(cc2O)OCO3)cc1 -14.3% [at 2.29 µM]
CC(C)(C)c1cc2c(O)c(c1)Cc1cc(C(C)(C)C)cc(c1O)Cc1cc(C(C)(C)C)cc(c1O)Cc1cc(C(C)(C)C)cc(c1O)Cc1cc(C(C)(C)C)cc(c1O)Cc1cc(C(C)(C)C)cc(c1O)Cc1cc(C(C)(C)C)cc(c1O)Cc1cc(C(C)(C)C)cc(c1O)C2 -14.2% [at 11.4 µM]
O=c1[nH]c(=O)n([C@@H]2C[C@H](O)[C@H](CO)O2)cc1I 10.8% [at 25.6 µM]
COc1ccc(-c2cc([C@H](O)[C@@H]3CCCCN3)c3ccccc3n2)cc1 -11% [at 2.29 µM]
C#CCCCO/N=C1/C[C@@H](O)[C@@H](O)[C@@H]2[C@@H]3C(=O)N(C4CCCCC4)C(=O)[C@H]3CC[C@H]12 7.63% [at 11.4 µM]
Nc1c(O)cccc1C(=O)C[C@@H](N)C(=O)O -7.38% [at 25.6 µM]
CCSC(=N)N -14.3%
Cc1cccc(OCCCC(=O)Nc2ccc(N3CCCCC3)cc2)c1 -15.4%
Nc1nccc(Nc2ccc(S(N)(=O)=O)cc2)n1 -8.04% [at 11.4 µM]
